Consider three molecules from the supplement of paper PMC11732987, “Enantioselective OTUD7B fragment discovery through chemoproteomics screening and high-throughput optimisation” (Communications Chemistry, 2025).

Values without a mark were called inactive.

Assay in all cases: log2 ratio of Biotin-Ahx-Ub-VS probe labelling (fragment/DMSO); higher = less target engagement (more negative = stronger competition), active = hit call of the paper (q ≤ 0.05, log2 ratio ≤ -1)
Details in all cases: compound concentration: 200 uM; treatment time: 3 h

In one assay the target is T1, USP42 (UniProt Q9H9J4).
T1 sequence (whole entry): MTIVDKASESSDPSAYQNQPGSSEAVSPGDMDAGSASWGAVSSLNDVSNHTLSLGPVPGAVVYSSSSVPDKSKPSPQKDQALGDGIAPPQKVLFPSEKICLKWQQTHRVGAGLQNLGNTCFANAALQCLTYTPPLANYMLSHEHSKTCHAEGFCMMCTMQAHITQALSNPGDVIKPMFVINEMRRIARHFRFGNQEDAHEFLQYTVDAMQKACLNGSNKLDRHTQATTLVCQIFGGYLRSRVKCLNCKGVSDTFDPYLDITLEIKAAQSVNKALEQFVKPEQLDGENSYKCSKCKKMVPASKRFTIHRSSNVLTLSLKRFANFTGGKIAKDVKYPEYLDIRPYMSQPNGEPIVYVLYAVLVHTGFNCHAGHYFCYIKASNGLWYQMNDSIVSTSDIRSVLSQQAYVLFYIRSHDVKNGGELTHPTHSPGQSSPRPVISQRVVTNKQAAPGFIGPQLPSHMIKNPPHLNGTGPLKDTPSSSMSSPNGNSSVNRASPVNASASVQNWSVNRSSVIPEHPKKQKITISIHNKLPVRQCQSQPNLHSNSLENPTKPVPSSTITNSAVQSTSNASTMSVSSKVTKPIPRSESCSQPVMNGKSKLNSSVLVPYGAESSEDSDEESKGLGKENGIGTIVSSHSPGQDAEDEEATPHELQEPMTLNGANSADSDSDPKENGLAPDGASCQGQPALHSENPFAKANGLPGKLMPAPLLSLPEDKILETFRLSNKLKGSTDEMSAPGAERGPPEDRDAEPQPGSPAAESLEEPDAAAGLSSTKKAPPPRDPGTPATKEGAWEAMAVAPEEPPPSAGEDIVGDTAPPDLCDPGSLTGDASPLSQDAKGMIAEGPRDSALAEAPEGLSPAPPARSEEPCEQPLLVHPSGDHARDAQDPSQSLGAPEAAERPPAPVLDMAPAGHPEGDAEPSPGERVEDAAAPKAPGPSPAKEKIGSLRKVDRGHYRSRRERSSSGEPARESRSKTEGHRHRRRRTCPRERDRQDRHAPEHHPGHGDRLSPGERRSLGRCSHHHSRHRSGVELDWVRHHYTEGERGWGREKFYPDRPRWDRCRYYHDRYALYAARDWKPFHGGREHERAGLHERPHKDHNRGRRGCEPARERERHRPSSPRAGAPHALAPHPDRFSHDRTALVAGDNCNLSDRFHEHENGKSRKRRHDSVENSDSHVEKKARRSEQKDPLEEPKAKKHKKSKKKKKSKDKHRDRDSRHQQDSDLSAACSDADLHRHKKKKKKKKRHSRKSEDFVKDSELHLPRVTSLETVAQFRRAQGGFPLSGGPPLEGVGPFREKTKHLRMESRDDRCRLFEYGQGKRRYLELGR
The method, boiled down:
(§1)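 HEK293T lysate (495 µg per sample, in Tris/CHAPS/IGEPAL buffer with protease inhibitors) was exposed in triplicate for 3 h to fragment at 200 µM or to vehicle, then to Biotin-Ahx-Ub-VS at 0.5 µM final for 1 h. Labelled DUBs were enriched on NeutrAvidin, digested with LysC and trypsin, and analysed by diaPASEF LC-MS/MS. Spectronaut label-free quantities were normalised to the global median, and values are average log2 ratios of fragment over vehicle from an unpaired t-test. Only proteins with ≥2 unique peptides were used.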

The target of the next assay is USP46 (UniProt P62068). Put shortly: as §1
Sequence of USP46 (P62068 whole entry): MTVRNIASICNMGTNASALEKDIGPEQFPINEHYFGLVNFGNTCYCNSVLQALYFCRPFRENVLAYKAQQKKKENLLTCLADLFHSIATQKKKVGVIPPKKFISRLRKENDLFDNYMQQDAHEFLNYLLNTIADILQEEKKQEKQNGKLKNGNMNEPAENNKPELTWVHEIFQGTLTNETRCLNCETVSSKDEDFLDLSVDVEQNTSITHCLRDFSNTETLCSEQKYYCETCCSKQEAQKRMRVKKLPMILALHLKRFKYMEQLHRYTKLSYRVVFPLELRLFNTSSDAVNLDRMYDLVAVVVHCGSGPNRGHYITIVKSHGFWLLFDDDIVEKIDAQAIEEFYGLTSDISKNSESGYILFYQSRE
Another assay addresses T2, USP47 (UniProt Q96K76).
T2 sequence (whole entry): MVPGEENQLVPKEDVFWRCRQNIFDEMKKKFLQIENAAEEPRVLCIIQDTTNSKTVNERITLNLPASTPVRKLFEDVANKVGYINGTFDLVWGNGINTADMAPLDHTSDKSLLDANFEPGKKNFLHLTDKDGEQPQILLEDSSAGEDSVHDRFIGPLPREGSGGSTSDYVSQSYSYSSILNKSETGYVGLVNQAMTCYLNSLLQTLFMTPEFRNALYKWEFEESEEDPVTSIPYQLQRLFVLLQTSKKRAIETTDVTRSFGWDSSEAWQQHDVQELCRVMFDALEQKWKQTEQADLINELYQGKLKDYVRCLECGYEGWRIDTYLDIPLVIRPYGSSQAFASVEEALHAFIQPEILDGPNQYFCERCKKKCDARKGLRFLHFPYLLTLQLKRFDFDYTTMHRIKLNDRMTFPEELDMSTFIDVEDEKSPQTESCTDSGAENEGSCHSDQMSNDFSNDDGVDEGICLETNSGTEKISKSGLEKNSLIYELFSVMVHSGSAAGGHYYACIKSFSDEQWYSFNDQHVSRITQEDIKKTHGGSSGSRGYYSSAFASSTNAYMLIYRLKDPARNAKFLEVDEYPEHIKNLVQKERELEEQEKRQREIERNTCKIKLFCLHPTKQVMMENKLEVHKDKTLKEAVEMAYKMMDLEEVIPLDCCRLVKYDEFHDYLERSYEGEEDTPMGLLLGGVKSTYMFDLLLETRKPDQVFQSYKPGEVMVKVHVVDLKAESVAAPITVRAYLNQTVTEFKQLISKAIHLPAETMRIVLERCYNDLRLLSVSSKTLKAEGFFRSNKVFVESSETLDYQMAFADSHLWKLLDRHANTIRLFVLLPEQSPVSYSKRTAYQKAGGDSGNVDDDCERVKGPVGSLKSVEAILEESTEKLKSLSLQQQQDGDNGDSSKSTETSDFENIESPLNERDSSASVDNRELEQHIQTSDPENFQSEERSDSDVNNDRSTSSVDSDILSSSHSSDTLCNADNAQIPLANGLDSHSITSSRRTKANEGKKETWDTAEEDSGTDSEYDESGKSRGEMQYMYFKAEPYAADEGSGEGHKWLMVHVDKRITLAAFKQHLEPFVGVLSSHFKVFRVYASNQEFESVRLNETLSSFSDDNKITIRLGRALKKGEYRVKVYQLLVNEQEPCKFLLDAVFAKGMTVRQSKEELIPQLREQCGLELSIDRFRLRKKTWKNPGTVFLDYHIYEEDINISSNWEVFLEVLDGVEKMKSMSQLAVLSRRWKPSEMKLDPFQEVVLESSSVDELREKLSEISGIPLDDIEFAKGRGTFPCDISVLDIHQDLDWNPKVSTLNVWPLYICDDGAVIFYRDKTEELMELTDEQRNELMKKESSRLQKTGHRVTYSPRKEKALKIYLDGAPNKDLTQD
The method, boiled down:
as §1

The next assay concerns the target T3, USP48 (UniProt Q86UV5).
T3 sequence (whole entry): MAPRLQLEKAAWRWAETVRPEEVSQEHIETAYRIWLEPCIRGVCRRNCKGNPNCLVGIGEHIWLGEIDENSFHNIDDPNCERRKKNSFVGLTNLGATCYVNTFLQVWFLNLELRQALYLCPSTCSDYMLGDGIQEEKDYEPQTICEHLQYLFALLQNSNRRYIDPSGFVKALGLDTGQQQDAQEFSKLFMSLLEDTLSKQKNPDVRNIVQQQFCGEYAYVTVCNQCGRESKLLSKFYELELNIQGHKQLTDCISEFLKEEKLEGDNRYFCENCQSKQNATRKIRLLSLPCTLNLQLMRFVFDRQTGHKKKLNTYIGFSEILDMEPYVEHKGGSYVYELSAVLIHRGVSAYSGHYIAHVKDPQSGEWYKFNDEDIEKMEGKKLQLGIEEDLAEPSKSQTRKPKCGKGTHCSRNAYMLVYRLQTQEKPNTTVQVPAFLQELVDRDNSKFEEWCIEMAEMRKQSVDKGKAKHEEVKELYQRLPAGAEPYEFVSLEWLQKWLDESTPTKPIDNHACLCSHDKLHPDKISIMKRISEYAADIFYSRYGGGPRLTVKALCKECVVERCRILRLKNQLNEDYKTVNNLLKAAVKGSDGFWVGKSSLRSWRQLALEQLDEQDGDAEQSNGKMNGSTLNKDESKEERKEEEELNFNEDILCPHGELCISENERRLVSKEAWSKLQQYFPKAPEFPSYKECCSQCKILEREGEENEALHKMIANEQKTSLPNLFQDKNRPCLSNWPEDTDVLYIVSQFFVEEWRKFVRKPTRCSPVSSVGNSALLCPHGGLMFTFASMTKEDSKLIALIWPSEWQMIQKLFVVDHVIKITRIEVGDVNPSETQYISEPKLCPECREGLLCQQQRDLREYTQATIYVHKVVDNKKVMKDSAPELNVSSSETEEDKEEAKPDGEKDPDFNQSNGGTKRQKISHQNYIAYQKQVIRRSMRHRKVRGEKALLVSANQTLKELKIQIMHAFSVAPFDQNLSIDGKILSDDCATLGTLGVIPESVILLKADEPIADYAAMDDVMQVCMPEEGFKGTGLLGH
Put shortly: as §1

In another assay the target is T4, USP5 (UniProt P45974).
T4 sequence (whole entry): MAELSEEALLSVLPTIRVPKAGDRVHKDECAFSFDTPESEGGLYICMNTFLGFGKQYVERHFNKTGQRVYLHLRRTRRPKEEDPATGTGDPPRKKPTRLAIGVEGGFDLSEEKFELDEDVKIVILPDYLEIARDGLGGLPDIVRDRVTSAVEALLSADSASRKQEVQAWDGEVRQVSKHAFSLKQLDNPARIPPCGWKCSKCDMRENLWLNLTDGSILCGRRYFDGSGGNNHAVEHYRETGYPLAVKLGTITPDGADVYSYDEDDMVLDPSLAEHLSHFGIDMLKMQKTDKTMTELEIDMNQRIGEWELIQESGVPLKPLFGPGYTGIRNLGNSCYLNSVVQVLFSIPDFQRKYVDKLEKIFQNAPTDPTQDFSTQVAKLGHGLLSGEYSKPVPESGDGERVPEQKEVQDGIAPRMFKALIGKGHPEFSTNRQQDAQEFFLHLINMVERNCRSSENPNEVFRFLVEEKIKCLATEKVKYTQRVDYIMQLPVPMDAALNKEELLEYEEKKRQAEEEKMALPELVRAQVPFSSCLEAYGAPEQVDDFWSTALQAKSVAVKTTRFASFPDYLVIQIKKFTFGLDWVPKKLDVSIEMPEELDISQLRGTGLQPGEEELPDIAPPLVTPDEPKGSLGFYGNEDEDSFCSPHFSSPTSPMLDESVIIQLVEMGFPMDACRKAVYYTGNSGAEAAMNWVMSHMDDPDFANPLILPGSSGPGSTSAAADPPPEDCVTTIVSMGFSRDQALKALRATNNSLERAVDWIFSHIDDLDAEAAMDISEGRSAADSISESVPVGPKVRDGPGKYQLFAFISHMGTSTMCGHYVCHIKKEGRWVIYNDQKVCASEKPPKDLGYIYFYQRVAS
Put shortly:
as §1

For a further assay, the target named is USP54 (UniProt Q70EL1). Put shortly: as §1
Sequence of USP54 (Q70EL1 whole entry): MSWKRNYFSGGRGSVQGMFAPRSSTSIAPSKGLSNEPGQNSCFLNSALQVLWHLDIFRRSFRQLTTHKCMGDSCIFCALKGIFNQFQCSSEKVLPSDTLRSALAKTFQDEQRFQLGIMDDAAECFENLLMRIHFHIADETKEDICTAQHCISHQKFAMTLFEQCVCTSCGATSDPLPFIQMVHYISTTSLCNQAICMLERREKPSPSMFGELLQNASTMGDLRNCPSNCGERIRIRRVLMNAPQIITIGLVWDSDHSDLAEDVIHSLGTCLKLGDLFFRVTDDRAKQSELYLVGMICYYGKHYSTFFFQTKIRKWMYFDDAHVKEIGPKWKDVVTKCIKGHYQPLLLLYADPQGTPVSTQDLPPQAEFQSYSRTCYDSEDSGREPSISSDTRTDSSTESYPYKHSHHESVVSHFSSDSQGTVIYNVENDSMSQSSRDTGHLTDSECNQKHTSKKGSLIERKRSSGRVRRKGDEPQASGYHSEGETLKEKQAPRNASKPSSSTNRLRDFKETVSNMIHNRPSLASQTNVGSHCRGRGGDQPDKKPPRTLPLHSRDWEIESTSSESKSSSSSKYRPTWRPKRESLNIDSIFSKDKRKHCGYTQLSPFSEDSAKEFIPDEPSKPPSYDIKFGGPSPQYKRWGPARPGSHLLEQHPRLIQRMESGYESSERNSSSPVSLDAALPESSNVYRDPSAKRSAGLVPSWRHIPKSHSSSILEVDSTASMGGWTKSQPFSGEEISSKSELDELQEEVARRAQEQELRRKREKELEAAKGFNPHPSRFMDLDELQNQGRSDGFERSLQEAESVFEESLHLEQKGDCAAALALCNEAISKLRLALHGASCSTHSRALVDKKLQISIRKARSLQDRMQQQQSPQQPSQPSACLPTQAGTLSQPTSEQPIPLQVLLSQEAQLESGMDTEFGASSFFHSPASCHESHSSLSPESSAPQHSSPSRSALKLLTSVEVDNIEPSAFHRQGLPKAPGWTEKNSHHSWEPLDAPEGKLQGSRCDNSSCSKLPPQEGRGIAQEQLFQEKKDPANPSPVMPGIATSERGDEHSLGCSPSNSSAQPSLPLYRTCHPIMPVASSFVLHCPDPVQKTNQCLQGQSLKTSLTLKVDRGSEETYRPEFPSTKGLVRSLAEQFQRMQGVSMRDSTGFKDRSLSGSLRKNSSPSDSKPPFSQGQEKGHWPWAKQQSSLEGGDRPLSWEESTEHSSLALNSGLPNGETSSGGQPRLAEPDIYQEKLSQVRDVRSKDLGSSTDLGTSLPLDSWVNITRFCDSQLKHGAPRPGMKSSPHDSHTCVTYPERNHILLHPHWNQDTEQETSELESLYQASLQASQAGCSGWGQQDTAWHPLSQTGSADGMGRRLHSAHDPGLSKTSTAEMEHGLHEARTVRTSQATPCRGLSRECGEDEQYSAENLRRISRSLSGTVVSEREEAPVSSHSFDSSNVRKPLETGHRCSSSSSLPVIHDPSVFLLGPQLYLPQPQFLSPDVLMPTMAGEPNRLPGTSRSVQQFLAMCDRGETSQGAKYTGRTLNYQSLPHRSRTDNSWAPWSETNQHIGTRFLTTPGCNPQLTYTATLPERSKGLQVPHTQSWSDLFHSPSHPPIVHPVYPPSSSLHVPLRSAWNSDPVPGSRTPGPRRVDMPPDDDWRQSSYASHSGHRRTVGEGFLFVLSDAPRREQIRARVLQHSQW
A further assay addresses USP7 (UniProt Q93009). Put shortly: as §1
The next assay has as its target T5, USP8 (UniProt P40818).
T5 sequence (whole entry): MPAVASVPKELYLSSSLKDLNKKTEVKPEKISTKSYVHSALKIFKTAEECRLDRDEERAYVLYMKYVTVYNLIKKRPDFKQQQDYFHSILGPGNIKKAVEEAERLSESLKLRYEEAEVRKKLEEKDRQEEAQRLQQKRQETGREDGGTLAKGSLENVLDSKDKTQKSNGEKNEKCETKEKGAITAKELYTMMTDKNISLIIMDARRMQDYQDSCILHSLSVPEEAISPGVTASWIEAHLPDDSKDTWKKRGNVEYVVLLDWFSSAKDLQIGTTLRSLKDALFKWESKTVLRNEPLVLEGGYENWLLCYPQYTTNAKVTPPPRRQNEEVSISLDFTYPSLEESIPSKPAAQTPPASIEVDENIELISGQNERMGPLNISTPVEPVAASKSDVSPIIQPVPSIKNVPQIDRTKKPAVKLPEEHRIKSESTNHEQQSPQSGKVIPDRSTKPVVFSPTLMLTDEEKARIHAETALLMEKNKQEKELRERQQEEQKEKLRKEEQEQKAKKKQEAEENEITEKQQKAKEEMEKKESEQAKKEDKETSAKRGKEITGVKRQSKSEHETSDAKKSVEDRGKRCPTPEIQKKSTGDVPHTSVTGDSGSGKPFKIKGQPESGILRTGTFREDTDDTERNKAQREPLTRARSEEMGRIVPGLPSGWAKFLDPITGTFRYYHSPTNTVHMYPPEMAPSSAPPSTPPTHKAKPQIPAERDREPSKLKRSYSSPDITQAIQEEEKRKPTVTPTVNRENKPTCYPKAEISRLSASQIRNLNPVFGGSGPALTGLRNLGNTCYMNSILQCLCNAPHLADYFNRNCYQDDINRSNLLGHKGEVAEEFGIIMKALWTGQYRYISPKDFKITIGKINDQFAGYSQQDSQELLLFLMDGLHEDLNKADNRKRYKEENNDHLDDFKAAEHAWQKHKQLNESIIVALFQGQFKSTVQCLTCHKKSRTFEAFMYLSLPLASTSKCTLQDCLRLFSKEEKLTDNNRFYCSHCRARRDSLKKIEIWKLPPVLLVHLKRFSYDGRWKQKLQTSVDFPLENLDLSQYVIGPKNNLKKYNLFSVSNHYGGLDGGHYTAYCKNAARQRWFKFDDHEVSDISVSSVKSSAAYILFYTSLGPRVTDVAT
The method, boiled down:
as §1

The target in the next assay is USP9X (UniProt Q93008). Put shortly: as §1
Sequence of USP9X (Q93008 whole entry): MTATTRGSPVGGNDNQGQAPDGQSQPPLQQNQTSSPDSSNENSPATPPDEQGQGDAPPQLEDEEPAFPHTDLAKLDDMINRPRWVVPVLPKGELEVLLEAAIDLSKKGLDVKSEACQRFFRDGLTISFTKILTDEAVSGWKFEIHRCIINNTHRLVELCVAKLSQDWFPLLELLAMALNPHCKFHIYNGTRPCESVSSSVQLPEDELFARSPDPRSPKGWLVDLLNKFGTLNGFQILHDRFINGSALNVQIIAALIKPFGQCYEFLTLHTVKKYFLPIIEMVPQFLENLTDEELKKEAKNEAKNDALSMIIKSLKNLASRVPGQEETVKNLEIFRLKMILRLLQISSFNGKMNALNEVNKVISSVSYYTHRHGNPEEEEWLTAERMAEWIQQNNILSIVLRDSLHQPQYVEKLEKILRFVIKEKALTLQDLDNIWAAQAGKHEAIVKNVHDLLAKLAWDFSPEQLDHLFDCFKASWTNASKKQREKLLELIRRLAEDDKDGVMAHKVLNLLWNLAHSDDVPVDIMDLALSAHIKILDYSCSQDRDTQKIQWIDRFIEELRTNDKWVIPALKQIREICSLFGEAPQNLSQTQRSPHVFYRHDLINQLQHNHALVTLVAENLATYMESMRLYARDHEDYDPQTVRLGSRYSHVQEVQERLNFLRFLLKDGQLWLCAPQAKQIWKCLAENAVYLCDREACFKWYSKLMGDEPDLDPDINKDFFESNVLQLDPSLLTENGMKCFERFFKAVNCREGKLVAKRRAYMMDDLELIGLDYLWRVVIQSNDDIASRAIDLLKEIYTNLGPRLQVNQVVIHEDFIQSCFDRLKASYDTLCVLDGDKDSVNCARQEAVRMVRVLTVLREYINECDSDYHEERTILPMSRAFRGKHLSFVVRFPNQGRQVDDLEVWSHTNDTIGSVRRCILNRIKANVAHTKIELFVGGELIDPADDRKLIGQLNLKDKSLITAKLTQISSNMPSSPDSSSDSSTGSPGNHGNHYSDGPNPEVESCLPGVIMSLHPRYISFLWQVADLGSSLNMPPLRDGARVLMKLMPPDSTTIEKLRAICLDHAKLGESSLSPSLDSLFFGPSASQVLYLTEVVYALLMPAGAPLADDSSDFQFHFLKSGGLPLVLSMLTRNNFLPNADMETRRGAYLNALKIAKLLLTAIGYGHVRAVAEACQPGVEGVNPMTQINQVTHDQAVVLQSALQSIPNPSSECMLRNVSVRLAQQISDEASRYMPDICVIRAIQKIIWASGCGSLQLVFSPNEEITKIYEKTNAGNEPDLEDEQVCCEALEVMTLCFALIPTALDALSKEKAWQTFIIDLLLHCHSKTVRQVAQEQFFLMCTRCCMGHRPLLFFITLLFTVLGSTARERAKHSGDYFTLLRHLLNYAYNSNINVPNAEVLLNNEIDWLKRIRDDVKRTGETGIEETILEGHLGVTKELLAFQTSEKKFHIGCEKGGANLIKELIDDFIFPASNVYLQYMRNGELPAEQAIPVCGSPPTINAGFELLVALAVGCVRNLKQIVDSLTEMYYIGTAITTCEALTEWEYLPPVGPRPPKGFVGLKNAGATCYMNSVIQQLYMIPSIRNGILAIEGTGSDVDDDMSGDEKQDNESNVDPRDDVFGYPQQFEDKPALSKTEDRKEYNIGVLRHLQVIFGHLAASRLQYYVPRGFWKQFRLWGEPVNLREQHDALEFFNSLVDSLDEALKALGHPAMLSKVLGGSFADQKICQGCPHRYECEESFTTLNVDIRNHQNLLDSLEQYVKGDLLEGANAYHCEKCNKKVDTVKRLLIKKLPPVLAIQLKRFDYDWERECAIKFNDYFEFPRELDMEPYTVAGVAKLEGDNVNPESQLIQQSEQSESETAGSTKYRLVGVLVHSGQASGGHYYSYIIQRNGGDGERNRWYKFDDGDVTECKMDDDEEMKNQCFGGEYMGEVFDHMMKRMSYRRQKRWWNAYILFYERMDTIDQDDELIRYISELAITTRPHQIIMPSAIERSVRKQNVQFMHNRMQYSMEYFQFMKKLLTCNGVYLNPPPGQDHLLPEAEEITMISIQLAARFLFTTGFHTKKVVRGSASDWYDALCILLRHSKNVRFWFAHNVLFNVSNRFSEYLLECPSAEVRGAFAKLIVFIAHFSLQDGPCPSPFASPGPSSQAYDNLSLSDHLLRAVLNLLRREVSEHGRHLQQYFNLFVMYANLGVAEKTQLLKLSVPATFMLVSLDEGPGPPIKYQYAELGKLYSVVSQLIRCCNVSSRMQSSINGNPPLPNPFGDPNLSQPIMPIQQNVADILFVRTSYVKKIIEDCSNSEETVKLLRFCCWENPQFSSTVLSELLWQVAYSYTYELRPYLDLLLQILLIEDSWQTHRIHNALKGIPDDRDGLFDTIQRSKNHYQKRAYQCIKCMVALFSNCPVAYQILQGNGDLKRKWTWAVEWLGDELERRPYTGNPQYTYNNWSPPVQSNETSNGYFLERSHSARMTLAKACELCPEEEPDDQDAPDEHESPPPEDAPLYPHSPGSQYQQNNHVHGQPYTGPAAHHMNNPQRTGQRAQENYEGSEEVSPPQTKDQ
In a further assay the target is UniProt O00487. Put shortly:
as §1

Sequence of UniProt O00487 (O00487 whole entry): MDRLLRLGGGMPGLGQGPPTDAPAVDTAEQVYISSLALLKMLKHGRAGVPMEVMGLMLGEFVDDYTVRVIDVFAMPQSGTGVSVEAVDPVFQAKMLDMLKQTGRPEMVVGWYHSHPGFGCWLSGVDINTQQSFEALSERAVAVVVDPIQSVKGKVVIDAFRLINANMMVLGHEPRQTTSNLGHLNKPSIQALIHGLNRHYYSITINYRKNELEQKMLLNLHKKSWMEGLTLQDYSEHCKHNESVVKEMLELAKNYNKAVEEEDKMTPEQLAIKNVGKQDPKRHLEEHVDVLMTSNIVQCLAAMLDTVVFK

In the case of `O=C(CCl)N1CCC(C(O)c2ccc(F)cc2)CC1` (stereo not given), the “log2 ratio of Biotin-Ahx-Ub-VS probe labelling” value (“log2 ratio” for short) with USP42 is 0.365; with USP46 it was 0.252; with USP47, -0.324; with USP48, 0.00604; in the assay with USP5 it was 0.131; in the assay with USP54 it was -0.000277. Also, the “log2 ratio” value is -0.0695 with USP7, 0.0961 with USP8, 0.23 in the assay with USP9X and 0.0841 in the assay with UniProt O00487.

As for `Cl.O=C(CCl)N1CCC(n2nc3ccccc3n2)CC1`, the “log2 ratio” value with USP42 is 0.181; in the assay with USP46, -0.321; in the assay with USP47, -0.894; with USP48 it was -0.485; with USP5, -0.467; in the assay with USP54, -0.186. In addition, the “log2 ratio” value is -1.88 (active) in the assay with USP7, -0.518 with USP8, -0.485 with USP9X and -0.114 in the assay with UniProt O00487.

In the case of `Cc1cc(C2CCCN2C(=O)CCl)nn1C.Cl` (stereo not given), the “log2 ratio” value with USP42 is 0.512; with USP46, -0.144; with USP47 it was -0.308; with USP48, -0.159; with USP5, -0.0636; with USP54, -0.39. Further, the “log2 ratio” value with USP7 was -0.329; with USP8, -0.274; in the assay with USP9X it was -0.131; with UniProt O00487, -0.229.
